# Results reported in PubChem BioAssay AID651956 (Broad Institute, 2012).
# Measured potencies and affinities stand elsewhere. Results filed as inconclusive are left out. The source made the active and inactive calls.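 How the source made its calls: active means in every test run, a fitted half-maximal concentration for signal decrease at or below twice the highest tested concentration; inconclusive means runs disagree, flat 30 to 70% decrease, or poor fit; inactive means the rest.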
# Assay: activation of miR-122 Renilla sensor silencing – cell-based, Huh7 psiCHECK-miR122, Renilla luciferase, cherry-picked, dose response (AID 651956)
# Settings: Huh7 psiCHECK-miR122 Renilla luciferase reporter, 48 h; series mostly up to 35 µM
row,SMILES,outcome
1,COC(=O)C[C@@H]1CC[C@@H]2[C@@H](COc3ccc(NC(=O)Nc4cccc(C#N)c4)cc3C(=O)N2C)O1,inactive
2,CN1C(=O)c2cc(NC(=O)C3CC3)ccc2OC[C@@H]2O[C@H](CC(=O)NC3CCC3)CC[C@H]21,inactive
3,Clc1ccc(CSc2nnc(-c3ccncc3)o2)c(Cl)c1,inactive
4,Cc1ccc(OCCN2CCN(c3ncnc4sc(C)c(C)c34)CC2)cc1,inactive
5,CNC(=O)C[C@H]1CC[C@@H]2[C@@H](COc3ccc(NC(=O)C(C)C)cc3C(=O)N2C)O1,inactive
6,O=C(CN1CCN(c2nc(-c3ccccc3)cs2)CC1)Nc1ccc2c(c1)OCO2,inactive
7,O=C(CSc1nc2ccccc2s1)N1CCOCC1,inactive
8,COCC(=O)Nc1ccc2c(c1)C(=O)N(C)[C@@H]1CC[C@@H](CC(=O)NC3CCCC3)O[C@@H]1CO2,inactive
9,Cc1ccc(-c2noc(CCC(=O)Nc3ccccc3C)n2)cc1,inactive
10,CC1CCN(CCc2nc3cc(NC(=O)Nc4ccccc4)ccc3n2C)CC1,inactive
11,Cc1cc(C)c2c(c1)/C(=C/C(=O)c1ccc(Br)s1)C(=O)N2,inactive
12,CCOc1ccc(-c2nnc(SCC(=O)Nc3ccc4c(c3)c3ccccc3n4CC)n2N)cc1,inactive
13,C[C@@H]1CN([C@@H](C)CO)C(=O)c2cccc(NC(=O)Nc3ccc4c(c3)OCO4)c2O[C@@H]1CN(C)Cc1ccc(Oc2ccccc2)cc1,inactive
14,COc1cccc(-c2nn(-c3ccccc3)cc2CO)c1,inactive
15,Cc1[nH]c(=O)c(C#N)cc1-c1ccccc1,inactive
16,CCNC(=O)C[C@H]1CC[C@H]2[C@H](COc3ccc(NS(C)(=O)=O)cc3C(=O)N2C)O1,inactive
